# According to PubChem BioAssay AID1159580 (chemical genetic matrix, 2015):
# Out of some 5,500 compounds screened, about 2,000 (36%) were called active. Roughly 18% stayed inconclusive and do not appear here. This is one part of the list. Unmarked numbers belong to inactive results. Rule as the data show it: active = normalized growth mostly below about 0.91 (no sharp cut-off); inconclusive = no clear call, values can overlap the other calls; inactive = mostly above about 0.92.
# Assay: chemical genetic growth profiling, strain panel (AID 1159580);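 also: tested at 20 µM; growth read once vehicle control cultures reached saturation at 30 °C; 1 = growth at the plate median or of vehicle wells; lower values mean less growth of the strain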
# Details: S. cerevisiae deletion strains, growth OD
# [1] = locus YAR019C, strain CDC15, active compounds read low
# [2] = locus YBL105C, strain PKC1, active compounds read low
# [3] = locus YBR135W, strain CKS1, active compounds read low
# [4] = locus YBR136W, strain MEC1, active compounds read low
# [5] = locus YBR160W, strain CDC28, active compounds read low
# [6] = locus YDL017W, strain CDC7, active compounds read low
# [7] = locus YDL028C, strain MPS1, active compounds read low
# [8] = locus YDL101C, strain DUN1, active compounds read low
# [9] = locus YDL108W, strain KIN28, active compounds read low
# [10] = locus YDL132W, strain cdc53, active compounds read low
# [11] = locus YDL214C, strain PRR2, active compounds read low
# [12] = locus YDR052C, strain DBF4, active compounds read low
# [13] = locus YDR054C, strain cdc34, active compounds read low
# [14] = locus YDR226W, strain ADK1, active compounds read low
# [15] = locus YDR477W, strain SNF1, active compounds read low
# [16] = locus YER123W, strain YCK3, active compounds read low
# [17] = locus YER133W, strain GLC7, active compounds read low
# [18] = locus YFL009W, strain cdc4, active compounds read low
# [19] = locus YFL029C, strain CAK1, active compounds read low
# [20] = locus YFR003C, strain YPI1, active compounds read low
# [21] = locus YFR019W, strain FAB1, active compounds read low
# [22] = locus YFR028C, strain CDC14, active compounds read low
# [23] = locus YGR040W, strain KSS1, active compounds read low
# [24] = locus YGR052W, strain FMP48, active compounds read low
# [25] = locus YGR092W, strain DBF2, active compounds read low
# [26] = locus YHR030C, strain SLT2, active compounds read low
# [27] = locus YHR079C, strain IRE1, active compounds read low
# [28] = locus YHR082C, strain KSP1, active compounds read low
# [29] = locus YHR205W, strain SCH9, active compounds read low
# [30] = locus YIL147C, strain SLN1, active compounds read low
# [31] = locus YJL095W, strain BCK1, active compounds read low
# [32] = locus YJL128C, strain PBS2, active compounds read low
# [33] = locus YJL157C, strain FAR1, active compounds read low
# [34] = locus YJR016C, strain ILV3, active compounds read low
# [35] = locus YJR066W, strain TOR1 (second series), active compounds read low
# [36] = locus YJR066W, strain TOR1, active compounds read low
# [37] = locus YKL048C, strain ELM1, active compounds read low
# [38] = locus YKL067W, strain YNK1, active compounds read low
# [39] = locus YKL101W, strain HSL1, active compounds read low
# [40] = locus YKL193C, strain SDS22, active compounds read low
# [41] = locus YKL203C, strain TOR2, active compounds read low
# [42] = locus YLR113W, strain HOG1, active compounds read low
# [43] = locus YLR133W, strain CKI1, active compounds read low
# [44] = locus YLR403W, strain SFP1, active compounds read low
# [45] = locus YML070W, strain DAK1, active compounds read low
# [46] = locus YMR001C, strain CDC5, active compounds read low
# [47] = locus YMR205C, strain PFK2 (second series), active compounds read low
# [48] = locus YMR277W, strain FCP1, active compounds read low
# [49] = locus YNL006W, strain LST8, active compounds read low
# [50] = locus YNL020C, strain ARK1, active compounds read low
# [51] = locus YNL161W, strain CBK1, active compounds read low
# [52] = locus YNL183C, strain NPR1, active compounds read low
# [53] = locus YNL207W, strain RIO2, active compounds read low
# [54] = locus YNL222W, strain SSU72, active compounds read low
# [55] = locus YNL307C, strain MCK1 (second series), active compounds read low
# [56] = locus YOL078W, strain AVO1, active compounds read low
# [57] = locus YOL136C, strain PFK27, active compounds read low
# [58] = locus YOR061W, strain CKA2, active compounds read low
# [59] = locus YOR119C, strain RIO1, active compounds read low
# [60] = locus YOR231W, strain MKK1, active compounds read low
# [61] = locus YOR329C, strain SCD5, active compounds read low
# [62] = locus YPL031C, strain PHO85, active compounds read low
# [63] = locus YPL153C, strain RAD53, active compounds read low
# [64] = locus YPL204W, strain HRR25, active compounds read low
# [65] = locus YPL209C, strain IPL1, active compounds read low
# [66] = locus YPL256C, strain CLN2, active compounds read low
# [67] = locus YPR025C, strain CCL1, active compounds read low
# [68] = locus YPR106W, strain ISR1, active compounds read low
# [69] = locus YPR111W, strain DBF20, active compounds read low
# [70] = strain NNK1, active compounds read low
# [71] = strain TSCII, active compounds read low
smiles,measurement,setting,value
CSc1n[nH]c(-c2cc(C(C)(C)C)oc2C)c1C#N,normalized growth,[1],0.949
same,normalized growth,[2],0.951
same,normalized growth,[3],0.952
same,normalized growth,[4],0.967
same,normalized growth,[5],0.955
same,normalized growth,[6],0.953
same,normalized growth,[7],0.966
same,normalized growth,[8],0.967
same,normalized growth,[9],0.937
same,normalized growth,[10],0.933
same,normalized growth,[11],0.847
same,normalized growth,[12],0.964
same,normalized growth,[13],0.934
same,normalized growth,[14],0.952
same,normalized growth,[15],0.835
same,normalized growth,[16],0.834
same,normalized growth,[17],0.867
same,normalized growth,[18],0.962
same,normalized growth,[19],0.928
same,normalized growth,[20],0.95
same,normalized growth,[21],0.943
same,normalized growth,[22],0.979
same,normalized growth,[23],0.847
same,normalized growth,[24],0.833
same,normalized growth,[25],0.78
same,normalized growth,[26],0.542 (active)
same,normalized growth,[27],0.86
same,normalized growth,[28],0.818
same,normalized growth,[29],0.908
same,normalized growth,[30],0.954
same,normalized growth,[31],0.744
same,normalized growth,[32],0.894
same,normalized growth,[33],0.883
same,normalized growth,[34],0.946
same,normalized growth,[35],0.897
same,normalized growth,[36],0.789
same,normalized growth,[37],0.949
same,normalized growth,[38],0.846
same,normalized growth,[39],0.914
same,normalized growth,[40],0.948
same,normalized growth,[41],0.908
same,normalized growth,[42],0.776 (active)
same,normalized growth,[43],0.888
same,normalized growth,[44],0.885
same,normalized growth,[45],0.879
same,normalized growth,[46],0.945
same,normalized growth,[47],0.888
same,normalized growth,[48],0.938
same,normalized growth,[49],0.947
same,normalized growth,[50],0.892
same,normalized growth,[51],0.948
same,normalized growth,[52],0.815
same,normalized growth,[53],0.937
same,normalized growth,[54],0.944
same,normalized growth,[55],0.89
same,normalized growth,[56],0.943
same,normalized growth,[57],0.906
same,normalized growth,[58],0.909
same,normalized growth,[59],0.83
same,normalized growth,[60],0.847
same,normalized growth,[61],0.948
same,normalized growth,[62],0.824
same,normalized growth,[63],0.819
same,normalized growth,[64],0.818
same,normalized growth,[65],0.959
same,normalized growth,[66],0.814 (active)
same,normalized growth,[67],0.948
same,normalized growth,[68],0.947
same,normalized growth,[69],0.94
same,normalized growth,[70],0.943
same,normalized growth,[71],0.925
CSc1sc(C(=O)Sc2ccccc2)cc1S(=O)(=O)C(C)C,normalized growth,[1],0.994
same,normalized growth,[2],0.997
same,normalized growth,[3],0.995
same,normalized growth,[4],0.991
same,normalized growth,[5],1
same,normalized growth,[6],0.995
same,normalized growth,[7],0.996
same,normalized growth,[8],1
same,normalized growth,[9],0.999
same,normalized growth,[10],0.983
same,normalized growth,[11],0.962
same,normalized growth,[12],0.993
same,normalized growth,[13],0.976
same,normalized growth,[14],1
same,normalized growth,[15],0.966
same,normalized growth,[16],0.902
same,normalized growth,[17],0.958
same,normalized growth,[18],0.979
same,normalized growth,[19],0.983
same,normalized growth,[20],0.994
same,normalized growth,[21],0.987
same,normalized growth,[22],0.992
same,normalized growth,[23],0.956
same,normalized growth,[24],0.927
same,normalized growth,[25],0.95
same,normalized growth,[26],0.997
same,normalized growth,[27],1
same,normalized growth,[28],0.988
same,normalized growth,[29],0.911
same,normalized growth,[30],0.99
same,normalized growth,[31],0.937
same,normalized growth,[32],0.937
same,normalized growth,[33],0.941
same,normalized growth,[34],0.988
same,normalized growth,[35],0.971
same,normalized growth,[36],1
same,normalized growth,[37],0.953
same,normalized growth,[38],0.961
same,normalized growth,[39],0.94
same,normalized growth,[40],0.992
same,normalized growth,[41],1.02
same,normalized growth,[42],0.688 (active)
same,normalized growth,[43],0.955
same,normalized growth,[44],0.945
same,normalized growth,[45],0.93
same,normalized growth,[46],0.985
same,normalized growth,[47],0.966
same,normalized growth,[48],0.979
same,normalized growth,[49],0.997
same,normalized growth,[50],0.961
same,normalized growth,[51],0.993
same,normalized growth,[52],0.941
same,normalized growth,[53],0.974
same,normalized growth,[54],0.997
same,normalized growth,[55],0.946
same,normalized growth,[56],0.975
same,normalized growth,[57],0.929
same,normalized growth,[58],0.95
same,normalized growth,[59],1
same,normalized growth,[60],0.921
same,normalized growth,[61],0.994
same,normalized growth,[62],0.972
same,normalized growth,[63],0.988
same,normalized growth,[64],0.948
same,normalized growth,[65],0.994
same,normalized growth,[66],0.969
same,normalized growth,[67],0.996
same,normalized growth,[68],0.997
same,normalized growth,[69],0.979
same,normalized growth,[70],0.977
same,normalized growth,[71],0.98
